Bioassay records as filed in PubChem BioAssay.
In the library only some 7.3% were active in any assay of this set; here they are far more common.
KinaseGlo FLuc: counter-screen: inhibitors of Kinase-Glo firefly luciferase | Potency, µM (series often up to 38.3 µM), inactives show top-dose activity change, negative = inhibition, usual class: inhibitors | Q27757 | Kinase-Glo luciferase, ATP luminescence, 8 min | 200,000 tested, 0.28% active; note: % is set by controls: 0 for no effect and ±100 for the full control effect; nearly all actives have a fitted effect of over 60% in size
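Kinase-Glo luciferase light output from ATP and luciferin was measured with 10 uM ATP, within the enzyme's linear range. Buffer: 50 mM imidazole pH 7.2, 50 mM KCl, 7 mM MgCl2, 0.01% Tween 20, 0.05% BSA; luminescence read after 8 min at ambient temperature.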
Rab9 prom act: activators of Rab9 promoter | Huh7 Rab9 promoter-luciferase reporter, luminescence, 24 h | Potency, µM (highest dose often 9.22 µM), for the others: top-dose activation, negative = inhibition, most hits filed as activators | 320,000 tested, 2.8% active | AID 485297; note: % of control where 0% means no effect; nearly all actives have a fitted effect of over 60% in size
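Stable Rab9-luc Huh7, 1500 cells/well, 2 h settle; cmpd in DMSO, 24 h, 37 °C/5% CO2; luciferase reagent 10 min RT; luminescence.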
NPC1 promoter act: NPC1 promoter activation; Huh7 NPC1 promoter luciferase reporter, 24 h; Potency, µM (highest dose often 9.22 µM), without a hit: at the top dose activation, actives largely listed as activators; 320,000 tested, 2.4% active; note: % of control where 0% means no effect; nearly all actives have a fitted effect of over 60% in size
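Luciferase expression driven by the NPC1 promoter was measured in stably transfected Huh7 cells after a 24 h compound incubation, using a luciferase reagent and a luminescence read.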
FLuc modulator: counter-screen for miR-21 project: firefly luciferase inhibitors or activators | Potency, µM (series often up to 57.5 µM), without a hit: at the highest dose activity change, negative = inhibition, usual class: inhibitors | purified FLuc, Km substrates, luminescence inhibition | P08659 | 360,000 tested, 6.9% active;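 note: plate controls were vehicle for no effect and reference inhibitor for full effect; nearly all actives have a fitted effect of over 55% in size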
Target sequence (P08659 whole entry, looked up): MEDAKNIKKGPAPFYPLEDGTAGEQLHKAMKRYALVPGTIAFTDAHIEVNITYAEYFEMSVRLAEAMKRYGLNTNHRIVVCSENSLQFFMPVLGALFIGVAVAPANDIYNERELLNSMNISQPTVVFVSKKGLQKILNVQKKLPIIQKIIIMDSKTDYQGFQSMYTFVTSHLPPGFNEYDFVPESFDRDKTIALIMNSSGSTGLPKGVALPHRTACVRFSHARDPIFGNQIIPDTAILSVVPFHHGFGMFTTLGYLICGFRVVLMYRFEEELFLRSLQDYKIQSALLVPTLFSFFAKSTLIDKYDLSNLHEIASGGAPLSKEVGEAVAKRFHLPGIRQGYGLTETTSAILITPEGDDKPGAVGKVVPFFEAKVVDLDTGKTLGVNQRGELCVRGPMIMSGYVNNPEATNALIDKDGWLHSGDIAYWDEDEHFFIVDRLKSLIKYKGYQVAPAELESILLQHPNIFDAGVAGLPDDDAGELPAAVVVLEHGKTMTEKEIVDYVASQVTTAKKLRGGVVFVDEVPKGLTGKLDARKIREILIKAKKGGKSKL
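Purified P. pyralis luciferase (10nM final) with 10uM D-luciferin and 10uM ATP (Km levels) in 50mM Tris acetate pH 7.5, 10mM Mg acetate, 0.01% Tween-20, 0.05% BSA; qHTS 6-point titration, ~60 µM downward; luminescence read.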
SMN2 splice enh: enhancers of SMN2 splice variant expression. Potency, µM (series often up to 46.1 µM), without a hit: at the highest dose activity change, positive = activation, actives largely listed as activators. AID 1458. HEK293 SMN2-luciferase splicing reporter, luminescence, 30-36 h. 210,000 tested, 2.8% active; note: % of control where 0% means no effect; nearly all actives have a fitted effect of over 55% in size
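HEK293 cells carry an SMN2 […]–luciferase reporter in which exon 7 inclusion puts luciferase in frame. Cells were plated 10-12 h before compound addition, then incubated 30-36 h at 37C. ONE-Glo luminescence was read; sodium butyrate at 4.5 mM final served as control.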
ELG1 genotoxic: genotoxicity induction in ELG1-luciferase HEK293T cells | HEK293T ELG1-luciferase reporter, luminescence, 16 h | Potency, µM (series often up to 46 µM), for inactives: at the highest dose activity change, positive = activation, usual class: activators | 330,000 tested, 1.3% active; note: % of control where 0% means no effect; nearly all actives have a fitted effect of over 60% in size
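Screening used a luciferase reporter fused to human ELG1 in HEK293T cells. Luminescence was read on a CCD plate imager after 16 hr exposure and 30 min ONE-Glo incubation.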
Active calls of the source: *; ? = inconclusive; . = not tested or not shown; [ ] = dose if it differs, or a comment. Calls come from the whole dose curve; as a rule, active = well fitted curve in the direction sought with a large enough effect; inconclusive = small, poorly fitted or top-dose-only effect, or another doubt; inactive = no such curve, though single readings can be large; an effect the other way counts as inactive or inconclusive. Potency is the fitted concentration of half-maximal effect.

SMILES	KinaseGlo FLuc	Rab9 prom act	NPC1 promoter act	FLuc modulator	SMN2 splice enh	ELG1 genotoxic
COc1cc(/C=N/NC(=O)Nc2ccccc2)ccc1OC(C)=O	-6%	?	28%	11µM*	?	?
COc1ccc(Cn2ccc3nc(C)c(C(=O)N4CCN(c5ccccc5OC)CC4)cc3c2=O)cc1	.	.	.	0%	.	.
O=C(c1ccc(CSc2nc3ccncc3[nH]2)cc1)N1CCCCCC1	.	?	?	15µM*	.	?
O=C(Nc1ccc(Cn2cccn2)cc1)c1ccc(COc2cccc(Br)c2)cc1	1%	0.5µM*	0.56µM*	15µM*	13µM*	?
Cc1ccccc1-c1coc2cc(O)ccc2c1=O	-1%	-5%	-1%	-3%	4%	-2%
CCCNC(=O)c1noc2c1CCc1cc(OC)ccc1-2	-5%	2µM*	1.4µM*	4.3µM*	11µM*	?
CN(C)c1ccc(C(=O)Nc2nc3c(s2)CCCC3)cc1	?	0.32µM*	0.45µM*	0.24µM*	0.63µM*	?
CC(=O)Nc1cccc(-n2nnc(SCC(N)=O)n2)c1	.	-1%	0%	0%	.	-3%
COC(=O)N/N=C(\C)c1ccco1	-4%	3%	-2%	-2%	-1%	-9%
Cc1csc(NC(=O)c2ccc(Br)s2)n1	.	2%	21%	4.8µM*	.	?
CC(C)c1ccc(NC(=O)C(=O)C2C(=O)Nc3ccccc32)cc1 (stereo unspecified)	-1%	21%	7%	?	11%	5%
Cc1c(CC(=O)O)c(=O)oc2cc(OCc3nn[nH]n3)ccc12	-9%	8%	-1%	1%	-6%	2%
Fc1ccccc1Nc1ncnc2c1nc1n2CCCCC1	.	.	.	12µM*	.	.
O=C1CC(c2nc3ccccc3n2CCCOc2ccccc2)CN1c1ccc(F)cc1 (stereo unspecified)	.	.	.	-19%	-6%	.
COc1ccc(OC)c(NC(=O)CN(C)S(=O)(=O)c2ccc3[nH]c4c(c3c2)CCCC4)c1	.	.	.	0%	.	.
CC(=O)Nc1ccc(N/C=C/C(=O)c2ccco2)cc1	?	1.6µM*	3.2µM*	11µM*	28µM*	4.6µM*
COc1cc(/C=N/NC(=O)c2ccccc2)ccc1O	-3%	27%	-1%	?	9%	?
CC(=O)N/C(=C\c1ccccc1)C(=O)OCC(=O)Nc1cc(S(=O)(=O)N(C)C)ccc1C	.	2%	0%	3%	.	-1%
CCc1cccc(-n2nnc(-c3nc(-c4cccs4)no3)c2N)c1	.	.	.	-13%	.	.
O=C(/C=C/c1cccs1)c1ccc(NC(=O)c2cccc(Br)c2)cc1	0%	18%	20%	-13%	?	2%
Cc1cc(C)nc(N/N=C/c2ccc3c(c2)OCCO3)n1	-6%	?	14%	19µM*	22%	11%
O=C(COC(=O)CNC(=O)c1ccccc1)Nc1ccc2c(c1)OCO2	0%	-3%	1%	-6%	-3%	-1%
CC(C)Cc1nnc(NC(=O)Nc2ccccc2)s1	-1%	3.2µM*	?	17µM*	11µM*	?
CCN(Cc1ccccc1)C(=O)c1cc(-c2ccccc2)n[nH]1	.	.	.	15µM*	.	.
CCc1nn(CC(=O)Nc2ccc(C)c(F)c2)c(=O)c2cc3cc(C)ccc3n12	.	.	.	-9%	-1%	.
SMILES	KinaseGlo FLuc	Rab9 prom act	NPC1 promoter act	FLuc modulator	SMN2 splice enh	ELG1 genotoxic
CCc1nnc(NC(=O)CSc2nccn2-c2ccccc2)s1	-13%	-2%	0%	-1%	-19%	-3%
Cc1c(NC(=O)c2ccccc2N)cccc1C(=O)O	.	1.8µM*	1.3µM*	9.5µM*	.	?
COC(=O)c1sccc1NC(=O)Nc1ccccc1C	.	-6%	-7%	4%	.	12%
O=C(NCCc1ccc(F)cc1)c1cccs1	-3%	2.5µM*	2.8µM*	12µM*	16µM*	?
O=C(Nc1cccc2ccccc12)/C(Cl)=C/c1ccccc1	7%	7%	2%	12µM*	10%	1%
COc1ccc(-c2onc(C)c2C)cc1S(=O)(=O)N1c2ccccc2CC1C (stereo unspecified)	.	.	.	-1%	.	.
